Test results published in PubChem BioAssay (NCI).
Compounds without any hit were thinned out: in the full panel of roughly 83,000, 20% have a hit.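 Percent growth is the endpoint: 0 to 100 indicates growth inhibition (40 means 60% inhibition), 0 means no net growth, and negative values indicate cell death.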 Values without a mark were called inactive. Active and inactive are the calls of the source. Rule for the calls: active = growth percent below 10; inactive = the rest.

The compounds below were run on MDA-MB-468 breast (assay: NCI-60 one-dose screen, 48 h (100 = growth as untreated, 0 = no growth, -100 = all killed)). Settings: 10 µM unless noted.

SMILES | growth
Cn1ccnc1C(=O)/C=C/c1ccc(CC(=O)Nc2cc(C(F)(F)F)cc(C(F)(F)F)c2)cc1 | 78%
Cc1ccc2c(-c3nnc(N)s3)cc(=O)oc2c1C | 95.6%
Cc1cc(C)nc(SCC(=O)Nc2cccc(N=Cc3ccccc3O)c2)n1 | 87.8%
NS(=O)(=O)c1ccc(Nc2nc(N/N=C/c3ccc([N+](=O)[O-])cc3)nc(Nc3ccccc3)n2)cc1 | 1.11% (active)
NC(=S)N/N=C/c1cc(-c2cccc(N)c2)ccn1 | -11.8% (active)
C#Cc1cccc(Nc2ncnc3ccc(-c4cnc(Cl)c(NS(C)(=O)=O)c4)cc23)c1 | -78.8% (active)
COc1cc(-c2nc3c(ncc4ccc(=O)n(-c5ccccc5)c43)s2)cc(OC)c1OC | 47.3%
CC(C)Nc1ccc(Nc2ccc(NC(C)C)cc2)cc1 | -7.07% (active)
CCOC(=O)CC1C(COC(=O)NC)OC(n2cnc3c(NC(=O)Nc4ccccc4)ncnc32)C1O[Si](C)(C)C(C)(C)C (configuration not stated) | 61.9%
COc1ccc(-c2csc(NC(=O)c3ccc(Cc4n[nH]c(=O)c5cccnc45)cc3)n2)cc1 | 64.2%
Cc1ccccc1CCO | 97.5%
Oc1ccc(Br)cc1Sc1cc(Br)ccc1O | 82.3%
[O-]c1c[n+](-c2ccc(Cl)cc2)no1 | 98.7%
CCCCN(CCCC)CC(O)c1ccc(OCc2ccccc2)c2ccccc12 (configuration not stated) | 114%
CC(C)OC(=O)OCOP(=O)(OCOC(=O)OC(C)C)C1CCCN(O)C1=O (configuration not stated) | 36.3%
COc1cccc(/C=C2\Cc3ccccc3C2=O)c1 | 99.6%
O=[N+]([O-])c1ccc2[nH]cc(-c3c4ccsc4cc4[nH]c5ccc([N+](=O)[O-])cc5c34)c2c1 | 1.21% (active)
C=C1c2c(C)nn(-c3ccc(N)cc3)c2N(C)C23CC1C1(C)c4c(C)nn(-c5ccc(N)cc5)c4N(C)C(C)(CC12)C3 (configuration not stated) | 59.5%
CCCCNc1ccc2c3c1cccc3c(=O)n1c3ccccc3nc21 | -12.2% (active)

SMILES | growth
C#CCOc1ccc2nc(CCl)c(Cl)c(Nc3cccc(C(F)(F)F)c3)c2c1 | 10.3%
O=C(CSc1nc2ccc([N+](=O)[O-])cc2[nH]1)Nc1ccc(Br)cc1 | 14.1%
COc1ccc2sc(-n3nc4nc5n(c(=O)c4c3N)-c3ccccc3Sc3ccccc3-5)nc2c1 | 88.9%
CCOc1ccc(NC(=O)CSc2oc(-c3ccccc3)nc2S(=O)(=O)c2ccc(C)cc2)cc1 | 53%
Clc1ccc2nc(-c3ccc(-c4ccc(/C=N/NC5=NCCN5)cc4)s3)cn2c1 | 96.1%
COc1ccccc1-[n+]1cc(-c2ccc(-c3ccccc3)cc2)n2c1CCCCC2 | -23.5% (active)
COc1ccc2c(CCC(c3ccccc3)c3ccccc3)c3[n+](cc2c1OC)CCc1cc2c(cc1-3)OCO2 | -29.9% (active)
CCNCCNc1cc(-c2cccc(C(F)(F)F)c2)c(C#N)c2nc3ccccc3n12 | -84.3% (active)
COc1cc(/C=C/C(=O)c2c(-c3ccc(Cl)cc3)nc3sc(C)nn23)cc(OC)c1OC | 65.7%
NC(=O)c1c(NC(=O)c2cccc(OC(F)(F)F)c2)sc2c1CCC(=O)C2 | 42%
CCOC(=O)C(=CCC(C)C)C(=O)OCC | 98%
Cc1ccc(-c2nc(C#N)c(S(=O)(=O)N(C)CCO)o2)cc1 | 46.1%
O=C(/C=C/c1cc2ccccc2[nH]c1=O)c1ccc(Cl)cc1 | 15.4%
O=C1C=CC(=O)N1CCCCCCCCCCN1C(=O)C=CC1=O | 70.9%
Nc1ccc(Sc2ccc([N+](=O)[O-])c3nonc23)cc1 | 67.3%
O=C(Nc1nccs1)c1noc2ccccc12 | 87.3%
NC(=S)N/N=C/c1ccc(Cl)s1 | 98.8%
CC(=O)O[C@H]1[C@H](CC#CC#CC[C@@H]2C[C@]3(C)[C@H]4CC=C5[C@H]6[C@@H](C)[C@H](C)CC[C@]6(C(=O)NCCCCCCCCN)CC[C@@]5(C)[C@]4(C)CC[C@H]3C(C)(C)[C@H]2OC(C)=O)C[C@]2(C)[C@H]3CC=C4[C@H]5[C@@H](C)[C@H](C)CC[C@]5(C(=O)NCCCCCCCCN)CC[C@@]4(C)[C@]3(C)CC[C@H]2C1(C)C | 73.5%
